In PubChem BioAssay (NCATS) one finds Potency data, which are given here for 18 compounds.

Assay [1] in a line: qHTS of pediatric cancer cell lines to identify multiple opportunities for drug repurposing: Primary screen for U-2 OS cells (AID 1347096). Note: nearly all actives have a fitted effect of over 50% in size. Note: potency is the fitted concentration of half-maximal effect. In outline: (§1)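 Cells (500-1,000/well) in growth media were settled 5 h at 37 degrees C, then given compounds for 48 h. Viability was read as CellTiter-Glo luminescence. Primary runs used MIPE at 11 points (0.78 nM-46 µM) and NPC at 8 points (0.59 nM-46 µM); follow-ups used 11 points.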

Assay [2] is described as follows: qHTS of pediatric cancer cell lines to identify multiple opportunities for drug repurposing: Primary screen for Saos-2 cells (AID 1347097). Note: nearly all actives have a fitted effect of over 40% in size. Note: potency is the fitted concentration of half-maximal effect. The gist of the method:
(§2)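 Viability was measured as metabolically active cells after 48 hours of treatment, read by CellTiter-Glo luminescence. Compounds were tested at multiple final concentrations, giving concentration-response curves.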

A short description of assay [3]: qHTS of pediatric cancer cell lines to identify multiple opportunities for drug repurposing: Primary screen for SK-N-SH cells (AID 1347098). Note: nearly all actives have a fitted effect of over 65% in size. Note: potency is the fitted concentration of half-maximal effect. The gist of the method:
(§3)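 Cells (500-1,000/well) rested 5 h, then received compounds for 48 h; metabolically active cells were measured by CellTiter-Glo luminescence. Final concentrations spanned up to 46 µM (MIPE, 11-point) or 0.59 nM-46 µM (NPC, 8-point) in primary screens, 11-point in follow-ups.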
On the technique in general: In qHTS, concentration-response curves come from the screen itself.

Assay [4] can be described thus: qHTS of pediatric cancer cell lines to identify multiple opportunities for drug repurposing: Primary screen for LAN-5 cells (AID 1347100). Note: potency is the fitted concentration of half-maximal effect. The gist of the method:
as §1

A short description of assay [5]: qHTS of pediatric cancer cell lines to identify multiple opportunities for drug repurposing: Primary screen for BT-12 cells (AID 1347101). Note: nearly all actives have a fitted effect of over 25% in size. Note: potency is the fitted concentration of half-maximal effect. In outline: as §3
Assay [6] in a line: qHTS of pediatric cancer cell lines to identify multiple opportunities for drug repurposing: Primary screen for Rh18 cells (AID 1347102). Note: nearly all actives have a fitted effect of over 65% in size. Note: potency is the fitted concentration of half-maximal effect. In outline:
as §1

Assay [7] in a line: qHTS of pediatric cancer cell lines to identify multiple opportunities for drug repurposing: Primary screen for OHS-50 cells (AID 1347103). Note: nearly all actives have a fitted effect of over 40% in size. Note: potency is the fitted concentration of half-maximal effect. In outline: as §3
A short description of assay [8]: qHTS of pediatric cancer cell lines to identify multiple opportunities for drug repurposing: Primary screen for RD cells (AID 1347104). Note: nearly all actives have a fitted effect of over 55% in size. Note: potency is the fitted concentration of half-maximal effect. In outline: as §2
The nature of assay [9]: qHTS of pediatric cancer cell lines to identify multiple opportunities for drug repurposing: Primary screen for MG 63 (6-TG R) cells (AID 1347105). Note: nearly all actives have a fitted effect of over 50% in size. Note: potency is the fitted concentration of half-maximal effect. The gist of the method: as §2
Assay [10] is described as follows: qHTS of pediatric cancer cell lines to identify multiple opportunities for drug repurposing: Primary screen for control Hh wild type fibroblast cells (AID 1347106).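 Note: series mostly up to about 46 µM; a drop in luminescence marks cytotoxicity and a rise apparent proliferation; nearly all actives have a fitted effect of over 55% in size.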 The gist of the method:
as §1

The nature of assay [11]: qHTS of pediatric cancer cell lines to identify multiple opportunities for drug repurposing: Primary screen for Rh30 cells (AID 1347107). Note: series mostly up to about 46 µM; nearly all actives have a fitted effect of over 75% in size. The gist of the method:
as §1

Assay [12] in a line: qHTS of pediatric cancer cell lines to identify multiple opportunities for drug repurposing: Primary screen for Rh41 cells (AID 1347108). Note: nearly all actives have a fitted effect of over 70% in size. Note: potency is the fitted concentration of half-maximal effect. In outline: as §2
The nature of assay [13]: qHTS of pediatric cancer cell lines to identify multiple opportunities for drug repurposing: Primary screen for NB1643 cells (AID 1347099). Note: nearly all actives have a fitted effect of over 50% in size. Note: potency is the fitted concentration of half-maximal effect. In outline: as §2
A short description of assay [14]: qHTS of pediatric cancer cell lines to identify multiple opportunities for drug repurposing: Confirmatory screen for NB1643 cells (AID 1347109). Note: nearly all actives have a fitted effect of over 45% in size. Note: potency is the fitted concentration of half-maximal effect. The gist of the method: as §1
The nature of assay [15]: qHTS of pediatric cancer cell lines to identify multiple opportunities for drug repurposing: Confirmatory screen for SK-N-MC cells (AID 1347111).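 Note: cells exposed to compound for 48 h before the readout; nearly all actives have a fitted effect of over 70% in size.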 Note: potency is the fitted concentration of half-maximal effect. The gist of the method:
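Metabolically active cells were quantified by ATP-dependent luminescence (CellTiter-Glo, 15 min at room temperature) following 48 h treatment. Cells had been plated at 500-1,000 per well and settled for 5 h beforehand.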

The nature of assay [16]: qHTS of pediatric cancer cell lines to identify multiple opportunities for drug repurposing: Confirmatory screen for BT-12 cells (AID 1347112). Note: nearly all actives have a fitted effect of over 55% in size. Note: potency is the fitted concentration of half-maximal effect. In outline: as §1
A short description of assay [17]: qHTS of pediatric cancer cell lines to identify multiple opportunities for drug repurposing: Confirmatory screen for DAOY cells (AID 1347114). Note: nearly all actives have a fitted effect of over 65% in size. Note: potency is the fitted concentration of half-maximal effect. In outline:
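Viability measured as metabolically active cells via CellTiter-Glo luminescence following 48 hours of compound exposure, 11-point dilutions in confirmatory testing. 500-1,000 cells/well plated 5 hours before dosing; controls were DMSO and 2.3 µM bortezomib.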

Assay [18] is described as follows: qHTS of pediatric cancer cell lines to identify multiple opportunities for drug repurposing: Confirmatory screen for LAN-5 cells (AID 1347113). Note: nearly all actives have a fitted effect of over 65% in size. Note: potency is the fitted concentration of half-maximal effect. The gist of the method:
as §1

A short description of assay [19]: qHTS of pediatric cancer cell lines to identify multiple opportunities for drug repurposing: Confirmatory screen for NB-EBc1 cells (AID 1347115).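 Note: cells exposed to compound for 48 h before the viability read; nearly all actives have a fitted effect of over 45% in size.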 Note: potency is the fitted concentration of half-maximal effect. In outline: as §1

Where “and” joins values, the source holds several entries; their conditions need not be identical. Equal entries are not always repeated. Results filed as inconclusive are left out. Calls of active or inactive are those of the source. Calls come from the whole dose curve; as a rule, active = well fitted curve in the direction sought with a large enough effect; inconclusive = small, poorly fitted or top-dose-only effect, or another doubt; inactive = no such curve, though single readings can be large; an effect the other way counts as inactive or inconclusive.

Regarding `CC(=O)CC(c1ccccc1)c1c(O)c2ccccc2oc1=O` (stereo not given), the Potency result in assay [1], in assay [2], in assay [3], in assay [4], in assay [5] and in [6] was “inactive” in each case. The Potency result in assay [7], in [8], in assay [9], in assay [10], in assay [11] and in assay [12] was “inactive” throughout.

Consider `COc1ccc(-c2ccc3cc(C(=O)O)ccc3c2)cc1C12CC3CC(CC(C3)C1)C2`, for which the Potency result in assay [1], in assay [3], in assay [13], in assay [5], in [6] and in [8] was “inactive” in each case. In addition, the Potency result in [10], in assay [11], in assay [12], in assay [16] and in assay [17] was “inactive” in each case. Further, the Potency in assay [2] was 18.7 µM (active); in [7], 0.0153 µM (active); in [14], 9.27 µM (active); in assay [15], 2.61 µM (active).

As for `Cc1nnc(C(=O)NC(C)(C)c2nc(C(=O)NCc3ccc(F)cc3)c(O)c(=O)n2C)o1`, the Potency result in assay [1], in assay [2], in [3], in [13], in assay [4] and in [5] was “inactive” each time. In addition, the Potency result in assay [6], in assay [8], in assay [9], in assay [10], in assay [11] and in assay [12] was “inactive” each time.

On to `COc1cccc(N(C)C(=S)Oc2ccc3c(c2)CCCC3)n1`, for which the Potency entry in [1], in assay [2], in [3], in [13], in [4] and in [6] was “inactive” each time. Further, the Potency result in assay [8], in [9], in assay [10], in [11] and in assay [12] was “inactive” throughout. The Potency in assay [7] is 24.3 µM (active).

For the compound `CNC(=O)c1cc(Oc2ccc(NC(=O)Nc3ccc(Cl)c(C(F)(F)F)c3)cc2)ccn1`, the Potency in assay [1] was 18.7 µM (active); in [2], 18.7 µM (active); in assay [3], 19.2 µM (active) and 15.4 µM (active); in assay [13], 4.69 µM (active); in [4], 20.9 µM (active); in assay [5], 17.2 µM (active). The Potency in assay [6] was 18.7 µM (active); in assay [8] it was 18.7 µM (active) and 23.7 µM (active); in assay [12], 18.7 µM (active); in assay [14], 20.8 µM (active); in assay [18], 23.3 µM (active); in [19], 18.5 µM (active). Besides, the Potency result in assay [10] was “inactive”.

Take `CN1CCN(c2c(F)cc3c(=O)c(C(=O)O)cn(CCF)c3c2F)CC1`: the Potency result in assay [1], in assay [2], in assay [3], in [13], in assay [4] and in assay [5] was “inactive” in each case. Also, the Potency result in [6], in assay [8], in assay [9], in assay [10], in assay [11] and in assay [12] was “inactive” throughout.

As to `CCOc1cc(N)c(Cl)cc1C(=O)NCC1CN(Cc2ccc(F)cc2)CCO1` (stereo not given), the Potency entry in assay [1], in assay [2], in assay [3], in assay [4], in assay [5] and in assay [6] was “inactive” throughout. Further, the Potency entry in [7], in [8], in [9], in [10] and in assay [11] was “inactive” in each case.

`CCC(=O)O[C@]1(C(=O)CCl)[C@@H](C)C[C@H]2[C@@H]3CCC4=CC(=O)C=C[C@]4(C)[C@@]3(F)[C@@H](O)C[C@@]21C`: the Potency entry in assay [1], in assay [2], in [3], in assay [13], in assay [4] and in assay [6] was “inactive” each time. Further, the Potency entry in assay [8], in [9], in assay [10], in assay [11], in [14] and in [15] was “inactive” each time. The Potency result in [16], in assay [18], in [17] and in [19] was “inactive” in each case.

With `O=C(O)CSCC(=O)NC1CCSC1=O` (stereo not given), the Potency entry in assay [1], in assay [2], in assay [3], in assay [4], in assay [5] and in [6] was “inactive” in each case. Besides, the Potency entry in assay [7], in assay [8], in assay [9], in [10], in assay [11] and in assay [12] was “inactive” each time.

For `Cc1noc(NS(=O)(=O)c2ccc(N)cc2)c1C`, the Potency entry in [1], in assay [2], in [3], in assay [4], in assay [5] and in assay [6] was “inactive” each time. Further, the Potency entry in assay [7], in assay [8], in assay [9], in [10], in assay [11] and in assay [12] was “inactive” each time.

In the case of `Cc1cccc(Nc2ccncc2S(=O)(=O)NC(=O)NC(C)C)c1`, the Potency entry in assay [1], in assay [2], in assay [3], in assay [13], in assay [4] and in assay [5] was “inactive” in each case. Further, the Potency entry in [6], in assay [8], in assay [9], in assay [10], in assay [11] and in assay [12] was “inactive” throughout.

For the compound `O=C(NCC1CN(c2ccc(N3CCOCC3=O)cc2)C(=O)O1)c1ccc(Cl)s1` (stereo not given), the Potency entry in assay [1], in [2], in [3], in assay [13], in [4] and in assay [6] was “inactive” throughout. The Potency result in assay [8], in [9], in [10], in assay [11], in assay [12] and in assay [17] was “inactive” in each case. The Potency entry in assay [19] was “inactive”. Also, the Potency in assay [15] was 2.93 µM (active).

On to `O=c1oc2c(O)c(O)cc3c(=O)oc4c(O)c(O)cc1c4c23`, for which the Potency entry in [1], in assay [2], in assay [3], in assay [13], in [4] and in [6] was “inactive” throughout. For the same compound, the Potency entry in [7], in assay [9], in assay [10], in assay [11] and in assay [12] was “inactive” each time.

In the case of `NC(=O)N1c2ccccc2CC(=O)c2ccccc21`, the Potency result in assay [1], in assay [2], in assay [3], in assay [4], in assay [5] and in assay [6] was “inactive” each time. The Potency entry in [7], in assay [8], in assay [9], in assay [10] and in assay [11] was “inactive” throughout.

In the case of `CC1=C(C(=O)O)N2C(=O)[C@@H](NC(=O)C(N)c3ccccc3)[C@H]2SC1` (stereo not given in full), the Potency result in [1], in [2], in [3], in assay [13], in assay [4] and in assay [5] was “inactive” each time. Besides, the Potency entry in [6], in assay [8], in [9], in assay [10] and in [11] was “inactive” in each case.

On to `Nc1ccc(S(=O)(=O)Nc2ccccn2)cc1`, for which the Potency entry in assay [1], in [2], in [3], in assay [13], in assay [4] and in [5] was “inactive” throughout. Also, the Potency entry in assay [6], in assay [8], in assay [9], in assay [10], in assay [11] and in [12] was “inactive” throughout.

For the compound `CN(C)CCc1c[nH]c2ccc(C[C@H]3COC(=O)N3)cc12`, the Potency entry in assay [1], in [2], in assay [3], in assay [13], in [4] and in assay [5] was “inactive” throughout. The Potency entry in assay [6], in [8], in [9], in [10], in assay [11] and in [12] was “inactive” each time.

With `C[C@@H]1C[C@H]2[C@@H]3CCC4=CC(=O)C=C[C@]4(C)[C@@]3(Cl)[C@@H](O)C[C@]2(C)[C@@]1(OC(=O)c1ccco1)C(=O)CCl`, the Potency in [1] was 14.8 µM (active); in assay [2], 14.8 µM (active); in assay [3], 19.2 µM (active); in [13] it was 2.64 µM (active); in assay [4], 10.5 µM (active); in assay [5], 27.6 µM (active) and 9.68 µM (active). In addition, the Potency in assay [8] is 8.33 µM (active); in assay [9], 23.5 µM (active); in assay [14], 0.369 µM (active); in assay [15], 0.827 µM (active); in assay [16], 5.85 µM (active); in assay [18], 0.233 µM (active). Moreover, in assay [17], the Potency was 10.4 µM (active). For the same compound, the Potency entry in assay [10] and in assay [11] was “inactive” in each case.
